# Source: PubChem BioAssay
# Unmarked numbers belong to inactive results. The rule behind the calls is not given here.
# Biological target: Pantothenate synthetase (Mycobacterium tuberculosis (strain ATCC 25618 / H37Rv)) (UniProt P9WIL5)
# Test: Recombinant Mtb pantothenate synthetase (PanC) inhibitors, coupled enzyme, confirmatory (AID 375);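 note: 0% = full reaction with vehicle and 100% = no enzyme background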
# Details: coupled enzyme assay; at 10 µM, hits give high values
# Pantothenate synthetase (Mycobacterium tuberculosis (strain ATCC 25618 / H37Rv)), sequence (P9WIL5 whole entry, looked up): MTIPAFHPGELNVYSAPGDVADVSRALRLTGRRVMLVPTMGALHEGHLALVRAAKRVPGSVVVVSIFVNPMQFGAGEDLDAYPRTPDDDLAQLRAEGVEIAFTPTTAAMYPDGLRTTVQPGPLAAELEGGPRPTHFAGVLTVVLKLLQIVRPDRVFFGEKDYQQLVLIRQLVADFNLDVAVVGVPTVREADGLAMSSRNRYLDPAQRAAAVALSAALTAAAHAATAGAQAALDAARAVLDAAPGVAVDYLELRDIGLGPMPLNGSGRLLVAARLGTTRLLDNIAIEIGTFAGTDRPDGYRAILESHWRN
row,SMILES,inhibition [%]
1,CN(C)S(=O)(=O)c1ccc(C(=O)N2CCC(c3nc4ccccc4o3)CC2)cc1,5
2,CC(=O)Oc1cccc(/C=c2\sc3nc(-c4ccco4)nn3c2=O)c1,8
3,CN(C(=O)c1ccco1)c1nnc(C23CC4CC(CC(C4)C2)C3)s1,0
4,CC(C)(C)C(=O)Cn1c(=N)n(Cc2ccccc2)c2ccccc21,8
5,Cc1ccc(C)c(-c2nc3ccc(N)cc3[nH]2)c1,0
6,O=C(Cn1ncc2c(=O)oc3ccccc3c21)Nc1nc2ccccc2s1,0
7,CC1Cc2ccccc2N1NC(=O)c1ccc(Cl)c(S(N)(=O)=O)c1 (stereo not given),0
8,CC(C)COC(=O)C1C2C=CC3(CN(C(C)c4ccc(Br)cc4)C(=O)C13)O2 (stereo not given),8
9,CCCCCCCC(=O)OCC(=O)[C@@]1(O)CC[C@H]2[C@@H]3CCC4=CC(=O)CC[C@]4(C)[C@H]3[C@@H](O)C[C@@]21C,1
10,CC(=O)OCC[N+](C)(C)C,0
11,O=C(NC1CCCCCC1)C1c2ccccc2C(=O)N1Cc1cccnc1 (stereo not given),3
12,OCC#CCSc1nnc(-c2ccccc2Br)o1,0
13,Cc1ccc(NC(=O)CSc2nnc(-c3cnccn3)n2Cc2ccco2)cc1C,0
14,Cc1ccc2cc(C(c3nnnn3CC3CCCO3)N3CCCC4(CCCCC4)C3)c(=O)[nH]c2c1 (stereo not given),0
15,O=C(CCn1c(=O)sc2ccccc21)NCc1ccc2c(c1)OCO2,0
16,COc1ccc2cc(CN(CCO)C(=O)c3ccc(Br)cc3)c(=O)[nH]c2c1,14
17,COC(=O)Cc1c(C)nc2nc(-c3ccccc3)[nH]n2c1=O,0
18,O=C(CCC(=O)N1CCN(S(=O)(=O)c2ccccc2)CC1)c1cccs1,9
19,O=C(Nc1nc(-c2ccccn2)cs1)C1CC1,0
20,COc1cccc(-c2cc(C(=O)N3CCc4ccccc4C3)no2)c1,10

row,SMILES,inhibition [%]
1,Nc1nc(SCc2nc3scc(-c4cccs4)c3c(=O)[nH]2)n[nH]1,6
2,O=c1oc2ccccc2c(O)c1CN1CCCCC1,0
3,CCOC(=O)c1ccc2ncc(C(=O)OCC)c(NCCN(C)C)c2c1,0
4,COc1ccc(CCNc2oc(Cc3cccc4ccccc34)nc2C#N)cc1OC,5
5,CCSc1oc(-c2ccco2)nc1S(=O)(=O)c1ccccc1,0
6,COc1ccccc1CN(Cc1nc2ccccc2c(=O)[nH]1)C(=O)Nc1ccccc1,0
7,CCSc1nc2c(c(=O)[nH]1)C(c1cccnc1)C(C(=O)OC(C)C)=C(C)N2 (stereo not given),0
8,Cc1oc2cc(O)ccc2c(=O)c1-c1cnn(-c2ccccc2)c1,5
9,O=C(CNC(=O)c1cc2ccccc2o1)NCc1cccs1,0
10,c1ccc(OCc2nc3ccccc3[nH]2)cc1,0
11,O=C(N1CCCCCC1)N1CCN(S(=O)(=O)N2CCCCC2)CC1,0
12,Cc1cc(C)n2cc(CSc3nnnn3-c3ccc(Cl)cc3)nc2n1,0
13,CCOc1ccccc1C(=O)NCCCn1ccnc1,14
14,CCOC(=O)c1ccccc1NC1c2ccccc2C(=O)N1C1CCN(C(=O)OCC)CC1 (stereo not given),2
15,COCCCN1C(=O)C(O)=C(C(C)=O)C1c1ccccn1 (stereo not given),3
16,O=C(c1ccco1)N1CCN(/C(=N/S(=O)(=O)c2cccs2)c2ccccc2Cl)CC1,0
17,COc1ccccc1S(=O)(=O)Cc1ccc(C(=O)N2CCN(c3ccccn3)CC2)o1,0
18,COC(=O)C1=C(N)OC2=C(C(=O)CCC2)C1c1cccs1 (stereo not given),0
19,O=c1c2ccccc2nc2n1CCN2,0
20,Cc1[nH]c(=O)[nH]c(=O)c1S(=O)(=O)N1CCCC(C(=O)NCc2ccco2)C1 (stereo not given),5
